Potency estimated from few doses data for three compounds are collected here from PMC11062922 (Nature Chemical Biology, 2023).

Like-named read-outs stand apart in the source and are kept apart here.

What all share (design): species or system human, MV4-11 + K-562 + COLO205 + SK-N-BE2 + OVCAR-8
The test system of one test is ADRBK1. Particulars: read-out: apparent Kd, n = 1.
For a further test, the system named is AKT3. The settings on record: read-out: apparent Kd, n = 1.
The next test has as its system CDC42BPA. Particulars: read-out: apparent Kd; compound concentrations: 100 nM and 1000 nM (sheet 'Samples'), CATDS: 2.9889506530370698E-2; n = 1.
For a further test, the system named is CDC42BPB. The settings on record: read-out: apparent Kd; compound concentrations: 100 nM and 1000 nM (sheet 'Samples'), CATDS: 7.2209321727509101E-2; n = 1.
For another test, the system named is CDC42BPG. Particulars: read-out: apparent Kd; compound concentrations: 100 nM and 1000 nM (sheet 'Samples'), CATDS: 5.7260921277851103E-2; n = 1.
A further test has as its system CDKL5. Particulars: read-out: apparent Kd; compound concentrations: 100 nM and 1000 nM (sheet 'Samples'), CATDS: 3.0884187274208798E-2; n = 1.
The next test relates to CHEK1. Particulars: read-out: apparent Kd; compound concentrations: 100 nM and 1000 nM (sheet 'Samples'), CATDS: 4.9980963828105997E-2; n = 1.
The subject of a further test is JAK2. Particulars: read-out: apparent Kd; compound concentrations: 100 nM and 1000 nM (sheet 'Samples'), CATDS: 2.4440515668024899E-2; n = 1.
The test system of a further test is NUAK1. The settings on record: read-out: apparent Kd; compound concentrations: 100 nM and 1000 nM (sheet 'Samples'), CATDS: 4.1044446827870798E-2; n = 1.
Another test deals with NUAK2. Particulars: read-out: apparent Kd; compound concentrations: 100 nM and 1000 nM (sheet 'Samples'), CATDS: 3.8421609760156301E-2; n = 1.
The next test has as its system PKN1. The settings on record: read-out: apparent Kd; compound concentrations: 100 nM and 1000 nM (sheet 'Samples'), CATDS: 3.7942588141146198E-2; n = 1.
Another test has as its system PKN2. The settings on record: read-out: apparent Kd, n = 1.
In the next test the test system is PKN3. The settings on record: read-out: apparent Kd; compound concentrations: 100 nM and 1000 nM (sheet 'Samples'), CATDS: 1.9288035237500001E-2; n = 1.
For a further test, the system named is PRKAA1. The settings on record: read-out: apparent Kd; compound concentrations: 100 nM and 1000 nM (sheet 'Samples'), CATDS: 2.2574550296483802E-2; n = 1.
The next test concerns PRKAA2. The settings on record: read-out: apparent Kd; compound concentrations: 100 nM and 1000 nM (sheet 'Samples'), CATDS: 1.9838935716802002E-2; n = 1.
The test system of another test is PRKACA. Particulars: read-out: apparent Kd; compound concentrations: 100 nM and 1000 nM (sheet 'Samples'), CATDS: 9.6222688341774595E-2; n = 1.
The next test deals with PRKACB. Particulars: read-out: apparent Kd; compound concentrations: 100 nM and 1000 nM (sheet 'Samples'), CATDS: 7.2959241198541205E-2; n = 1.
For another test, the system named is PRKAG1. Particulars: read-out: apparent Kd; compound concentrations: 100 nM and 1000 nM (sheet 'Samples'), CATDS: 2.1564965270821398E-2; n = 1.
Another test concerns PRKAG2. Particulars: read-out: apparent Kd; compound concentrations: 100 nM and 1000 nM (sheet 'Samples'), CATDS: 2.8394039575996899E-2; n = 1.
For a further test, the system named is PRKCA. Particulars: read-out: apparent Kd; compound concentrations: 100 nM and 1000 nM (sheet 'Samples'), CATDS: 4.1441031849898502E-2; n = 1.
The subject of another test is PRKCB. The settings on record: read-out: apparent Kd; compound concentrations: 100 nM and 1000 nM (sheet 'Samples'), CATDS: 3.5643049371418899E-2; n = 1.
In the next test the test system is PRKCD. The settings on record: read-out: apparent Kd; compound concentrations: 100 nM and 1000 nM (sheet 'Samples'), CATDS: 5.5614379812914103E-2; n = 1.
Another test concerns PRKCQ. Particulars: read-out: apparent Kd; compound concentrations: 100 nM and 1000 nM (sheet 'Samples'), CATDS: 6.3184001345655702E-2; n = 1.
The next test has as its system PRKD2. The settings on record: read-out: apparent Kd; compound concentrations: 100 nM and 1000 nM (sheet 'Samples'), CATDS: 1.9916010120102301E-2; n = 1.
The subject of another test is PRKG1. Particulars: read-out: apparent Kd, n = 1.
A further test deals with PRKX. The settings on record: read-out: apparent Kd; compound concentrations: 100 nM and 1000 nM (sheet 'Samples'), CATDS: 3.8731961225305901E-2; n = 1.
A further test relates to ROCK1. Particulars: read-out: apparent Kd; compound concentrations: 100 nM and 1000 nM (sheet 'Samples'), CATDS: 7.2769225266658799E-2; n = 1.
Another test deals with ROCK2. The settings on record: read-out: apparent Kd, n = 1.
For the next test, the system named is RPS6KA5. The settings on record: read-out: apparent Kd; compound concentrations: 100 nM and 1000 nM (sheet 'Samples'), CATDS: 2.03243213098795E-2; n = 1.
A further test deals with RPS6KB1. The settings on record: read-out: apparent Kd, n = 1.
For a further test, the system named is AKT2. The settings on record: read-out: apparent Kd; compound concentrations:100 nM and 1000 nM (sheet 'Samples'); n = 1.
A further test has as its system NQO1. The settings on record: read-out: apparent Kd; compound concentrations:100 nM and 1000 nM (sheet 'Samples'); n = 1.
The next test has as its system PRKCI. The settings on record: read-out: apparent Kd; compound concentrations:100 nM and 1000 nM (sheet 'Samples'); n = 1.
A further test deals with TTN. Particulars: read-out: apparent Kd; compound concentrations:100 nM and 1000 nM (sheet 'Samples'); n = 1.
In the next test the test system is AKT1. Particulars: read-out: apparent Kd; compound concentrations:100 nM and 1000 nM (sheet 'Samples'); n = 1.
For another test, the system named is MAP2K3. Particulars: read-out: apparent Kd; compound concentrations:100 nM and 1000 nM (sheet 'Samples'); n = 1.
The subject of a further test is MAPK10. Particulars: read-out: apparent Kd; compound concentrations:100 nM and 1000 nM (sheet 'Samples'); n = 1.
The next test concerns MAPK11. Particulars: read-out: apparent Kd; compound concentrations:100 nM and 1000 nM (sheet 'Samples'); n = 1.
The test system of the next test is MAPK9. The settings on record: read-out: apparent Kd; compound concentrations:100 nM and 1000 nM (sheet 'Samples'); n = 1.
Another test relates to MAPKAPK2. Particulars: read-out: apparent Kd; compound concentrations:100 nM and 1000 nM (sheet 'Samples'); n = 1.
Setting [1] is: compound concentrations:100 nM and 1000 nM (sheet 'Samples').

As to `COc1ccc(O)c(C(=O)c2ccc(C(=O)N[C@@H]3CCCNC[C@H]3NC(=O)c3ccncc3)cc2)c1F.Cl` [RO4367842-001], the potency estimated from few doses in the test on ADRBK1 (compound concentrations: 100 nM and 1000 nM (sheet 'Samples'), CATDS: 2.1593661333857501E-2) is 0.587 µM; with AKT3 (compound concentrations: 100 nM and 1000 nM (sheet 'Samples'), CATDS: 1.9200970976664199E-2), 1.46 µM; with CDC42BPA, 0.129 µM; with CDC42BPB it was 0.0172 µM; in the test with CDC42BPG, 0.0257 µM; with CDKL5, 0.115 µM. Also, the potency estimated from few doses in the test on CHEK1 was 0.0335 µM; in the test with JAK2 it was 0.294 µM; in the test on NUAK1, 0.0517 µM; in the test with NUAK2 it was 0.0609 µM; in the test on PKN1, 0.0629 µM; in the test with PKN2 (compound concentrations: 100 nM and 1000 nM (sheet 'Samples'), CATDS: 2.7249776498222002E-2), 0.182 µM. For the same compound, the potency estimated from few doses is 1.4 µM with PKN3; 0.448 µM in the test on PRKAA1; 1.09 µM with PRKAA2; 0.0111 µM with PRKACA; 0.017 µM with PRKACB; 0.592 µM in the test with PRKAG1. Besides, the potency estimated from few doses with PRKAG2 was 0.155 µM; in the test on PRKCA it was 0.0505 µM; in the test with PRKCB, 0.0744 µM; with PRKCD it was 0.0272 µM; in the test on PRKCQ it was 0.0216 µM; with PRKD2 it was 1.05 µM. Besides, the potency estimated from few doses in the test with PRKG1 (compound concentrations: 100 nM and 1000 nM (sheet 'Samples'), CATDS: 8.1540237220624201E-2) was 0.0142 µM; in the test with PRKX, 0.0596 µM; in the test with ROCK1, 0.017 µM; in the test with ROCK2 (compound concentrations: 100 nM and 1000 nM (sheet 'Samples'), CATDS: 5.7736516058252897E-2), 0.0254 µM; in the test with RPS6KA5, 0.897 µM; in the test with RPS6KB1 (compound concentrations: 100 nM and 1000 nM (sheet 'Samples'), CATDS: 4.2911282581945501E-2), 0.0465 µM.

For the compound `CCn1c(-c2nonc2N)nc2cnc(Oc3cccc(NC(=O)c4ccc(OCCN5CCOCC5)cc4)c3)cc21.Cl` [GSK269962B], the potency estimated from few doses is 1.48 µM in the test on ADRBK1 (setting [1]); 2.18 µM in the test on AKT2; 1.6 µM with AKT3 (setting [1]); 0.175 µM in the test with NQO1; 1.85 µM in the test with PKN2 (setting [1]); 1.97 µM in the test on PRKCI. The potency estimated from few doses with PRKG1 (setting [1]) is 0.0703 µM; in the test on ROCK2 (setting [1]), 0.294 µM; in the test on RPS6KB1 (setting [1]), 0.719 µM; in the test with TTN, 0.388 µM.

As for `C[C@@H](Cn1ncnn1)Nc1ncc2cc(Oc3ccc(F)cc3F)c(=O)n(C)c2n1` [RO5067310-000], the potency estimated from few doses in the test on ADRBK1 (setting [1]) is 2.27 µM; in the test with AKT1, 1.75 µM; in the test on MAP2K3 it was 1.77 µM; with MAPK10, 0.424 µM; in the test with MAPK11 it was 0.0309 µM; in the test on MAPK9, 0.265 µM. Moreover, the potency estimated from few doses with MAPKAPK2 was 0.00325 µM.
